Test results reported in PubChem BioAssay (EPA / NIEHS).
Records with an inconclusive call do not appear. Some structures have more than one record in an assay (separate samples or runs), and their calls can disagree. Active and inactive are the calls of the source. Rule for the calls, unless noted: active = hit-call score of the fitted dose curve at least 0.9, where 1 is the maximum; inconclusive = response in the unintended direction; inactive = score below 0.9.

How the values were obtained:
[1] = ATG_ERE_CIS: Attagene CIS-FACTORIAL HepG2 Assay for Estrogen Response Element (ERE) (AID 2282940; active = hit-call score of the fitted dose curve at least 0.9, where 1 is the maximum; inactive = score below 0.9); settings: HepG2 ERE cis-reporter, Attagene RNA transcript; actives raise or lower the signal
Method in brief: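 Measuring endogenous transcription factor output, the assay doses transfected HepG2 cells for 24 hours and quantifies reporter transcripts by fluorescent RT-PCR and capillary electrophoresis, with DMSO as baseline.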

[2] = molecular target: Bile acid receptor (Homo sapiens) (UniProt Q96RI1); test: ATG_IR1_CIS: Attagene CIS-FACTORIAL HepG2 Assay for human Nuclear Receptor Subfamily 1 Group H Member 4 (NR1H4), IR1 submotif (AID 2282946; active = hit-call score of the fitted dose curve at least 0.9, where 1 is the maximum; inactive = score below 0.9); settings: IR1 reporter transcription, actives raise or lower the signal
Method in brief: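 Readout: reporter transcript levels by RT-PCR with fluorescent capillary electrophoresis, from HepG2 cells transiently transfected with multiplexed cis-regulated reporters and dosed 24 h. Gain- or loss-of-signal fitted versus DMSO negative control.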

[3] = molecular target: Nuclear receptor subfamily 1 group I member 3 (Homo sapiens) (UniProt Q14994); test: ATG_CAR_TRANS: Attagene TRANS-FACTORIAL HepG2 Assay for human Constitutive Androstane Receptor (CAR) (AID 2282969); settings: HepG2 Attagene TRANS-FACTORIAL CAR reporter;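 note: activators raise reporter mRNA above DMSO so AC50 marks induction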
Method in brief: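 Steps: transient transfection of HepG2 with multiple GAL4-UAS reporter units; 24 h compound incubation; RNA isolation, RT-PCR, 6-FAM primer extension, HpaI digest; capillary electrophoresis. Gain-of-signal relative to DMSO negative control.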

[4] = molecular target: Oxysterols receptor LXR-beta (Homo sapiens) (UniProt P55055); test: ATG_LXRb_TRANS: Attagene TRANS-FACTORIAL HepG2 Assay for human Liver X Receptor beta (LXRb) (AID 2282981); settings: HepG2 Attagene TRANS GAL4-LXRb reporter, mRNA
Method in brief: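 Measures induction of a Gal4-driven reporter transcript in HepG2 cells expressing an exogenous LXRb-Gal4 fusion. Cells are exposed to compound for 24 h before RNA isolation and RT-PCR with capillary electrophoresis detection.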

[5] = molecular target: Hepatocyte nuclear factor 4-alpha (Homo sapiens) (UniProt P41235); test: ATG_HNF4a_TRANS: Attagene TRANS-FACTORIAL HepG2 Assay for human Hepatocyte Nuclear Factor 4 alpha (HNF4a) (AID 2282982); settings: HepG2 HNF4a transactivation reporter, mRNA readout
Method in brief: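 In this trans-factorial format, a chimeric HNF4a-GAL4 fusion drives a GAL4-UAS reporter in transfected HepG2 liver cells. After 24 h treatment, reporter mRNA induction is measured by RT-PCR with capillary electrophoresis, relative to DMSO.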

[6] = molecular target: human Peroxisome Proliferator-activated Receptor alpha (PPARa), PPARA (gene 5465) (UniProt Q07869); test: ATG_PPARa_TRANS: Attagene TRANS-FACTORIAL HepG2 Assay for human Peroxisome Proliferator-activated Receptor alpha (PPARa) (AID 2283001)
Method in brief: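 Cells (HepG2) are transfected with multiple reporter transcription units, exposed to chemical for 24 h, then total RNA is reverse-transcribed and amplified. Labelled products are quantified by capillary electrophoresis; induction is referenced to DMSO.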

[7] = molecular target: human Vitamin D Receptor (VDR), VDR (gene 7421) (UniProt P11473); test: ATG_VDR_TRANS: Attagene TRANS-FACTORIAL HepG2 Assay for human Vitamin D Receptor (VDR) (AID 2283022)
Method in brief: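 HepG2 cells were transiently transfected with GAL4-UAS reporter units and a chimeric VDR-Gal4 construct, then dosed for 24 hours. Reporter mRNA was quantified by RT-PCR, fluorescent labeling, HpaI digestion and capillary electrophoresis; gain of signal analysed vs DMSO.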

[8] = ATG_M_19_TRANS: Attagene TRANS-FACTORIAL HepG2 Assay for M19 Transcription Factor (Internal Marker) (AID 2282974); settings: HepG2 Attagene TRANS-FACTORIAL M19 internal marker reporter
Method in brief: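 24 h chemical exposure of transiently transfected HepG2 (MRTU library). RNA → oligo(dT) RT → PCR → 6-FAM labelling → HpaI cut → CE fluorescence. Positive-direction fit vs DMSO baseline; background internal-marker readout.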

[9] = molecular target: human RAR-related Orphan Receptor gamma (RORg), RORC (gene 6097) (UniProt P51449); test: ATG_RORg_TRANS: Attagene TRANS-FACTORIAL HepG2 Assay for human RAR-related Orphan Receptor gamma (RORg) (AID 2283011)
Method in brief: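 HepG2 cells transiently transfected with GAL4-UAS reporter units and chimeric RORg-Gal4 construct; after 24 h chemical exposure, reporter mRNA measured by RT-PCR with fluorescent capillary electrophoresis, gain of signal fitted against DMSO.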

[10] = molecular target: human Retinoid X Receptor beta (RXRb), RXRB (gene 6257) (UniProt P28702); test: ATG_RXRb_TRANS: Attagene TRANS-FACTORIAL HepG2 Assay for human Retinoid X Receptor beta (RXRb) (AID 2283013)
Method in brief: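 Chimeric receptor-Gal4 activity was assessed in transiently transfected human HepG2 cells after 24 h exposure. Transcripts from GAL4-UAS reporters were quantified by fluorescent RT-PCR and capillary electrophoresis, with DMSO as negative control and baseline.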

[11] = TOX21_p53_BLA_p2_viability: Viability Assessment in the Tox21 HCT-116 p53 Agonism Beta-lactamase Assay, Phase 2 (AID 2283591);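 note: actives lower the ATP signal meaning cytotoxicity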
Method in brief: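 HCT-116 p53-bla cells (4000/well) rested 5 h at 37C, then received compounds in DMSO (217-fold dilution) for 16 h at 37C, 5% CO2. After the CCF4 read, CellTiter-Glo was added; ATP luminescence was read after 30 min at room temperature.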

[12] = TOX21_p53_BLA_p3_viability: Viability Assessment in the Tox21 HCT-116 p53 Agonism Beta-lactamase Assay, Phase 3 (AID 2283593);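 note: cells exposed to compound for 16 h before reading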
Method in brief: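 HCT-116 cells (4000/well) rested 5 h at 37C, then got DMSO compounds by pin tool (217-fold dilution) for 16 h at 37C, 5% CO2. After the bla read, CellTiter-Glo was added and luminescence read at 30 min, room temperature.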

[13] = molecular target: Cellular tumor antigen p53 (Homo sapiens) (UniProt P04637); test: TOX21_p53_BLA_p3_ratio: Tox21 HCT-116 p53 Agonism Beta-lactamase Assay, Ratio, Phase 3 (AID 2283596)
Method in brief: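 Cells were seeded at 4000/well, rested 5 h at 37C, then dosed with DMSO compound solutions (217-fold dilution) for 16 h. CCF4-AM substrate was loaded for 2 h at room temperature, and the 460/530 nm emission ratio was fitted for gain of signal versus DMSO.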

[14] = TOX21_p53_BLA_p5_viability: Viability Assessment in the Tox21 HCT-116 p53 Agonism Beta-lactamase Assay, Phase 5 (AID 2283600)
Method in brief: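 Decreased CellTiter-Glo luminescence denotes lost viability. Exposure: 16 h at 37C, 5% CO2, with compounds from DMSO stocks diluted 217-fold in wells of 4000 cells.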

[15] = molecular target: Cellular tumor antigen p53 (Homo sapiens) (UniProt P04637); test: TOX21_p53_BLA_p4_ratio: Tox21 HCT-116 p53 Agonism Beta-lactamase Assay, Ratio, Phase 4 (AID 2283601)
Method in brief: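 HCT116 cells carrying an inducible beta-lactamase reporter were plated at 4000 cells/well, rested 5 h, then exposed to compounds in DMSO (217-fold dilution) for 16 h at 37C. CCF4-AM substrate was loaded 2 h at room temperature; 460/530 nm emission ratio scored gain-of-signal versus DMSO.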

[16] = ATG_GAL4_TRANS: Attagene TRANS-FACTORIAL HepG2 Assay for GAL4 (Internal Marker) (AID 2282976); settings: HepG2 Attagene TRANS GAL4 internal marker reporter
Method in brief: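 Background-control readout: GAL4-UAS reporter transcript in transiently transfected HepG2 cells after 24 h compound exposure. Measured by RT-PCR, 6-FAM primer extension, HpaI digest and capillary electrophoresis; gain-of-signal fit versus DMSO.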

[17] = TOX21_p53_BLA_p4_viability: Viability Assessment in the Tox21 HCT-116 p53 Agonism Beta-lactamase Assay, Phase 4 (AID 2283597);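 note: hits lower the luminescence signal meaning cytotoxicity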
Method in brief: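 4000 HCT116 cells per well; 5 h attachment; compounds from DMSO, 217-fold dilution; 16 h at 37C. Then CCF4-AM, 2 h RT, followed by CellTiter-Glo, 30 min RT, luminescence. Decrease = cytotoxicity.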

[18] = molecular target: human Peroxisome Proliferator-activated Receptor delta (PPARd), PPARD (gene 5467) (UniProt Q03181); test: ATG_PPARd_TRANS: Attagene TRANS-FACTORIAL HepG2 Assay for human Peroxisome Proliferator-activated Receptor delta (PPARd) (AID 2283002)
Method in brief: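 Multiplexed trans-activation format: HepG2 liver cells expressing exogenous NR-Gal4 chimeras and GAL4-UAS reporters were exposed for 24 h. Reporter mRNA was detected by RT-PCR with capillary electrophoresis fluorescence; activity fitted as gain of signal relative to DMSO.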

[19] = ACEA_AR_agonist_AUC_viability: ACEA Biosciences xCELLigence Real-Time Cell Analysis on Androgen Receptor Agonism for Viability (AID 2283775);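 for AC50: viability read 80 hours after compound addition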
Method in brief: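 22Rv1 cells; impedance growth kinetics; 8-pt 1:4 dilutions from 100 uM top final, ≤0.5% DMSO; n = 2; 80 h read; AUC viability, loss-of-signal vs DMSO.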

[20] = CCTE_Harrill_HTTr_Apoptosis_MCF7: CCTE's 6-hour Apoptosis Assessment for the High-Throughput Transcriptomics (HTTr) Platform, in MCF-7 cells cultured in DMEM + 10% fetal bovine serum, Harrill Lab (AID 2284011; active = hit-call score of the fitted dose curve at least 0.9, where 1 is the maximum; inactive = score below 0.9)
Method in brief: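 MCF-7 cells in DMEM + 10% FBS exposed 6 h to chemicals over an eight-point dilution series. Caspase-3/7 activation imaged by high-content CellEvent Green staining; fitted bidirectionally versus DMSO.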

Measured: AC50

Chain of Bile acid receptor (Homo sapiens) (Q96RI1 whole entry, looked up): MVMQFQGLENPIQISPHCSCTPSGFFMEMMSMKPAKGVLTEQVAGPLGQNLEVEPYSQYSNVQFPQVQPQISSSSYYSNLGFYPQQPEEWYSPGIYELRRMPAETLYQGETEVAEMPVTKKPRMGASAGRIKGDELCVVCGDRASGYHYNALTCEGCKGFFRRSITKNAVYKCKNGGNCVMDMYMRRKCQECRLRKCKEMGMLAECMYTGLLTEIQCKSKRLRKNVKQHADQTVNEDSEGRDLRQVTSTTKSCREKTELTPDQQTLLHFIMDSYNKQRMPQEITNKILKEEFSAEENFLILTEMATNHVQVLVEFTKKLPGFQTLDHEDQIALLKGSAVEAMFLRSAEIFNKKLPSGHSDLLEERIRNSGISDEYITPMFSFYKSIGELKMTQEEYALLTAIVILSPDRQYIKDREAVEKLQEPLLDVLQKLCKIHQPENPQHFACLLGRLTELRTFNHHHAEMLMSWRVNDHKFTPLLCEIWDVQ
Chain of Oxysterols receptor LXR-beta (Homo sapiens) (P55055 whole entry, looked up, the tested form may be a part): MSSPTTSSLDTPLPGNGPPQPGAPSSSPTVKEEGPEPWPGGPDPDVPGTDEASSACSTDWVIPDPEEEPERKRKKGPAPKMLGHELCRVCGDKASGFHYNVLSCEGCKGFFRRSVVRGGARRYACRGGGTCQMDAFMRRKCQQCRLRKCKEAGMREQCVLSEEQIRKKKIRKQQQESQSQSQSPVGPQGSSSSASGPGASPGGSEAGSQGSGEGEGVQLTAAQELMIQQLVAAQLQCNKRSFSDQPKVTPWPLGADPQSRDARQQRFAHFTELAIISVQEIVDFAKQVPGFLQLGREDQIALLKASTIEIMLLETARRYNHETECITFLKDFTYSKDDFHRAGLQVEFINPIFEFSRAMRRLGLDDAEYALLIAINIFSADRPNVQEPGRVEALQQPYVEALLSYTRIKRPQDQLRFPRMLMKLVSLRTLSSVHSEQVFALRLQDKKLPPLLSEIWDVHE
Chain of human Retinoid X Receptor beta (RXRb), RXRB (gene 6257) (P28702 whole entry, looked up, the tested form may be a part): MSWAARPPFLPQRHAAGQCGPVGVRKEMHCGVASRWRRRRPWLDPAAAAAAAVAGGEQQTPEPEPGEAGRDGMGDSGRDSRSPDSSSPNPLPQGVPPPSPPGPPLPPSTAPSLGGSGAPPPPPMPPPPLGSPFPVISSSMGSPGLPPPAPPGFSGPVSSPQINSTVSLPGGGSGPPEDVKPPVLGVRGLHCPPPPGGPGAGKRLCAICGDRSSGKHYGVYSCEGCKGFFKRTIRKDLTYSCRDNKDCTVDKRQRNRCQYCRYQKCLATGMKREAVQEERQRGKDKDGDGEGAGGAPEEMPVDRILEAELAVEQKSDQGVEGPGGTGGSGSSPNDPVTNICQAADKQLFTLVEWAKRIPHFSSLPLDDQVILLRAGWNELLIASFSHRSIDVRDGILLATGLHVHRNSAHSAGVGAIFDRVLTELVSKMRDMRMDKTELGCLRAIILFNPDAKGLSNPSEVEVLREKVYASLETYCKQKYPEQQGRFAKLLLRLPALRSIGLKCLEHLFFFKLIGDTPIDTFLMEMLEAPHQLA
Chain of Hepatocyte nuclear factor 4-alpha (Homo sapiens) (P41235 whole entry, looked up, the tested form may be a part): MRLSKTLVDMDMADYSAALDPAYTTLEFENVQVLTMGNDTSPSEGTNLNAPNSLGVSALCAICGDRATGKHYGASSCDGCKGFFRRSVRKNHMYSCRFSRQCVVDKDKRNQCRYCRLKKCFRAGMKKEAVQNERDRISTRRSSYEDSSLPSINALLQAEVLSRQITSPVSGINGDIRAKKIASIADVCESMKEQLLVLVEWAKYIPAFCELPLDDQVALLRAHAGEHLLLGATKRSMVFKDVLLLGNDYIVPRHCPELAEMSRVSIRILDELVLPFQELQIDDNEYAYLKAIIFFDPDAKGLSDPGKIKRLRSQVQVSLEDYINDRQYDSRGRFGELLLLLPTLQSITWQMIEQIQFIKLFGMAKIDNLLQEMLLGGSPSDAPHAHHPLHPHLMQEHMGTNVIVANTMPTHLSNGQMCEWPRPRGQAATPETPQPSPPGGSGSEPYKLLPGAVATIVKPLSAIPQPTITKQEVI
Chain of human Peroxisome Proliferator-activated Receptor alpha (PPARa), PPARA (gene 5465) (Q07869 whole entry, looked up): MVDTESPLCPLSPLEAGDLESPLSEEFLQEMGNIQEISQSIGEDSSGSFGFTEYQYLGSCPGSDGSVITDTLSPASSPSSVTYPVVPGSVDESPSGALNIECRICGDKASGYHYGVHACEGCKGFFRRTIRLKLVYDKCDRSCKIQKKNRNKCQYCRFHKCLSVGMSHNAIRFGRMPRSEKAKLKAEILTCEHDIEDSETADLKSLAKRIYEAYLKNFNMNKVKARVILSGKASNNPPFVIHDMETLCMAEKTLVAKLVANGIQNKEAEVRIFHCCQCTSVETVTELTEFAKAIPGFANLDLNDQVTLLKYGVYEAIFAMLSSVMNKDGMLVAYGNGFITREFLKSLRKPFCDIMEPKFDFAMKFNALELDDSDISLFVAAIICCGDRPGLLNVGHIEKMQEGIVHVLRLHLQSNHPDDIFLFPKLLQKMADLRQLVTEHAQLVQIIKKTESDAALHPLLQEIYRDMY
Chain of human Peroxisome Proliferator-activated Receptor delta (PPARd), PPARD (gene 5467) (Q03181 whole entry, looked up, the tested form may be a part): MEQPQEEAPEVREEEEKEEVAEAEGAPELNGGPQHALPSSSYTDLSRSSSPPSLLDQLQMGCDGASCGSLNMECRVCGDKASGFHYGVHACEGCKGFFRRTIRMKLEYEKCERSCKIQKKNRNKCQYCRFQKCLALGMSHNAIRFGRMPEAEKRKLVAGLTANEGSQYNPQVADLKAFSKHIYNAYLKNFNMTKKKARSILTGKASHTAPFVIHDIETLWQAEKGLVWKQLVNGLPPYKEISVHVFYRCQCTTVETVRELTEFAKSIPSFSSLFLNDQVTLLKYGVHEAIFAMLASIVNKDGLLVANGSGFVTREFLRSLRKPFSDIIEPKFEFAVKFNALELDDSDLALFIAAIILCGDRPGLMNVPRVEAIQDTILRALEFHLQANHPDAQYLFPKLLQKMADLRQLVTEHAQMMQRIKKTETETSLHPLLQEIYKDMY
Chain of Nuclear receptor subfamily 1 group I member 3 (Homo sapiens) (Q14994 whole entry, looked up, the tested form may be a part): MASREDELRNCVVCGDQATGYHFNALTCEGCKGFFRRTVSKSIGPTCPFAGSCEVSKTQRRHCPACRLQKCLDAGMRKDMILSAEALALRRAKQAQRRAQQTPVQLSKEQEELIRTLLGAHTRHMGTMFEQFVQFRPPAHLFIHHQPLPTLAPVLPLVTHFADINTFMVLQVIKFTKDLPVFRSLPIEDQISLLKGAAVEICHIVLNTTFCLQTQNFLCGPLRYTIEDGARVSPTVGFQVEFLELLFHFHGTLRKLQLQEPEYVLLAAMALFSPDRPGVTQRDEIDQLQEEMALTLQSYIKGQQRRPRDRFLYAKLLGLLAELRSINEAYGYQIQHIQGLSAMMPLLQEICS
Chain of human Vitamin D Receptor (VDR), VDR (gene 7421) (P11473 whole entry, looked up, the tested form may be a part): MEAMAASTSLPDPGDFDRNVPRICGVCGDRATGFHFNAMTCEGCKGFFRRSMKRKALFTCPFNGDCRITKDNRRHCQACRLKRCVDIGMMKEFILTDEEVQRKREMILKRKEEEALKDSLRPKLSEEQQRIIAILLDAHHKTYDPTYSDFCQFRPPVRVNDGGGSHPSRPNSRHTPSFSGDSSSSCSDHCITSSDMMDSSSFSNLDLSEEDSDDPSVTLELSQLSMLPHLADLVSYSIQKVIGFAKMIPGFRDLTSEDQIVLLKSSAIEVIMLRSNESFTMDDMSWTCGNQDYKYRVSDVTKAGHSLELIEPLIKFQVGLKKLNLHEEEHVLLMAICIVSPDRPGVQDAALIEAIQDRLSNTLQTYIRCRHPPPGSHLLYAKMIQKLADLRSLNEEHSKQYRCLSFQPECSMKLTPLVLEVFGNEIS
Chain of human RAR-related Orphan Receptor gamma (RORg), RORC (gene 6097) (P51449 whole entry, looked up, the tested form may be a part): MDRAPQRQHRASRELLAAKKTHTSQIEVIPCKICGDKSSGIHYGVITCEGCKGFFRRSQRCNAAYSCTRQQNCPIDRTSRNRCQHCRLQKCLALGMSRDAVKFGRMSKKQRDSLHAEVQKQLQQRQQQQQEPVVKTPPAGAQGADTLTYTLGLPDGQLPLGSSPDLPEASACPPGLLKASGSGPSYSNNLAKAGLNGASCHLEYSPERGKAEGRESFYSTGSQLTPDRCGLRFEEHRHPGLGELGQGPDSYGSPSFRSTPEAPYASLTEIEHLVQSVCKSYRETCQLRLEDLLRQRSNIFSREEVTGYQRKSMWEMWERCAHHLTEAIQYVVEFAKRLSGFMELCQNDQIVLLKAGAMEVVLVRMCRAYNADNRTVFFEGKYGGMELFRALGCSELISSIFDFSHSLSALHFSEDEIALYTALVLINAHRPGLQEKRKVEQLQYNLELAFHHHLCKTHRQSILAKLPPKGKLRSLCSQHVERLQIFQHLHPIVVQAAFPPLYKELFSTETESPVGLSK
Chain of Cellular tumor antigen p53 (Homo sapiens) (P04637 whole entry, looked up): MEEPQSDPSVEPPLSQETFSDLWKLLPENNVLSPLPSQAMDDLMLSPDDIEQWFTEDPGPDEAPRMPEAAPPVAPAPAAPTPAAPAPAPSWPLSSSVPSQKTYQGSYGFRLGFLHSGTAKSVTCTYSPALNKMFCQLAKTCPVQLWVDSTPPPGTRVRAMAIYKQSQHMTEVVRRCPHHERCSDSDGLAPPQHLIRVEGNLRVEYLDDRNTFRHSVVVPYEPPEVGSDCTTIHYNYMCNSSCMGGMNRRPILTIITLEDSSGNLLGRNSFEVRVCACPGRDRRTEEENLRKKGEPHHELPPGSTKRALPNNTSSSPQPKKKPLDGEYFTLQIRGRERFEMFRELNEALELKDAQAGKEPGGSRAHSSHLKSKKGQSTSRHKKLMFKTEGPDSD

CN(N=O)c1ccccc1
inactive: [1] | [2] | [3] | [4] | [5] | [6] | [7]

COC(C)(C)CCC[C@H](C)C/C=C/C(C)=C/C(=O)OC(C)C
inactive: [3] | [8] | [6] | [9] | [10] | [11] | [12] | [13] | [14] | [15]

[Cl-].[Cl-].[Cl-].[Yb+3]
inactive: [16] | [5] | [9] | [11] | [12] | [17]

CC(C)[C@@H](C(=O)O[C@@H](C#N)c1cccc(Oc2ccccc2)c1)c1ccc(Cl)cc1
active: [19] 41.6 µM
inactive: [3] | [16] | [18] | [10] | [11] | [13] | [17] | [14] | [15] | [19] | [20]

O=[N+]([O-])c1ccc(Cl)cc1
not listed: [1] | [2] | [3] | [10] | [13] | [16] | [18]
inactive: all other assays above

O=S(=O)(O)OOS(=O)(=O)O
inactive: [8] | [4] | [5] | [18] | [9] | [10] | [19]

C[N+](C)(C)CC(=O)O
inactive: [1] | [8] | [16] | [5] | [18] | [9] | [20]

CCOC(=O)COc1ccc(Cl)cc1Cl
inactive: [3] | [16] | [18] | [11] | [12] | [13] | [14] | [15] | [20]

C=CCc1ccc(OC(=O)Cc2ccccc2)c(OC)c1
inactive: [3] | [8] | [5] | [18] | [9] | [10] | [7] | [11] | [14]

Cc1ccccc1CCl
inactive: [3] | [16] | [4] | [6] | [18] | [9] | [10] | [14] | [15]

C[N+](C)=CCl
inactive: [1] | [16] | [5]

O=C(O)COc1ccccc1
inactive: [1] | [4] | [6] | [11] | [12] | [13] | [14] | [15]

CCOC(=O)N(C)N=O
inactive: [8] | [16] | [4] | [6] | [18] | [11] | [12] | [13] | [14] | [20]

O=c1c2ccccc2c(=O)c2c1cc(Cl)c1[nH]c3c([nH]c12)c(Cl)cc1c(=O)c2ccccc2c(=O)c13
inactive: [1] | [2] | [3] | [5] | [6] | [18] | [9] | [17] | [14] | [15]
active: [10] 138 µM

CC1(C)C(=O)NC(=O)NC1=O
inactive: [1] | [8] | [16] | [5] | [9] | [10] | [11] | [12] | [13] | [17] | [14]

O=S(=O)(O)O
inactive: [4] | [6] | [10]

CCCCCc1cc(O)cc(O)c1
inactive: [5] | [6] | [18] | [10] | [7] | [13] | [17] | [15]
active: [2] 155 µM

Nc1c(Cl)c(Cl)c(Cl)c(Cl)c1Cl
active: [3] 27.3 µM | [4] 26.1 µM | [10] 28.6 µM
inactive: [6] | [18] | [7]

C=CC(=O)OCCO
inactive: [5] | [6] | [18] | [7] | [12] | [13] | [14] | [15] | [19]

CN1C[C@H](C(=O)N[C@]2(C)O[C@@]3(O)[C@@H]4CCCN4C(=O)[C@H](Cc4ccccc4)N3C2=O)C=C2c3cccc4[nH]cc(c34)C[C@H]21
inactive: [1] | [2] | [8] | [16] | [4] | [7] | [11] | [12] | [13] | [17] | [14] | [15]
active: [17] 71.4 µM
